The values that follow come from PubChem BioAssay (EPA / NIEHS).

The source made the active and inactive calls. Rule for the calls: active = hit-call score of the fitted dose curve at least 0.9, where 1 is the maximum; inactive = score below 0.9.

The experiment in a line: CEETOX_H295R_OHPROG: CeeTox H295R High-throughput Steroidogenesis Assay for OH-Progesterone (OHPROG) (AID 2283435). The settings on record: actives raise or lower the signal. How it is done: CEETOX_H295R is a cell-based, multiplexed-readout assay that uses H295R, a human adrenal gland cell line, with measurements taken at 48 hours after chemical dosing in a 96-well plate.CEETOX_H295R_OHPROG is one of 23 assay component(s) measured or calculated from the CEETOX_H295R assay. It is designed to make measurements of hormone induction, a form of inducible reporter, as detected with absorbance signals by HPLC-MS-MS technology.Data from the assay component CEETOX_H295R_OHPROG was analyzed into 1 assay endpoint. This assay endpoint, CEETOX_H295R_OHPROG, was analyzed with bidirectional fitting relative to DMSO as the negative control and baseline of activity. Using a type of inducible reporter, gain or loss-of-signal activity using HPLC-MS-MS was used to understand synthesis of 17alpha-hydroxyprogesterone in H295R cell line at 48hr of chemical exposure. To generalize the intended target to other relatable targets, this assay endpoint is annotated to the steroid hormone intended target family, where the subfamily is progestagens.
Cell culture and media preparation procedures were conducted in accordance with OECD Test No. 456 guidelines, with minor modifications. H295R cells (ATCC CRL-2128) were expanded for 5 passages and frozen in batches in liquid nitrogen. Prior to the steroidogenesis assay, H295R cells were thawed and passed at least 4 times. The maximum passage was 10. Cells were maintained in a 1:1 mixture of DMEM/F12 supplemented with 5ml/L ITS+ Premix (BD Bioscience) and 12.5 ml/L Nu-Serum (BD Bioscience). After seeding cells into 96-well plates at 50-60% confluency, cells were allowed to adhere overnight. Prior to chemical testing, culture medium was replaced with 175 uL medium containing 10 uM forskolin to stimulate steroidogenesis for 48 hours. Following prestimulation, forskolin medium was replaced with medium containing test chemical solubilized in DMSO (ensuring a final concentration of 0.1% DMSO). Test chemicals were incubated for 48 hours, then the medium was removed and split into 2 vials containing approximately 75uL each, and stored at -80 C prior to hormone analysis. For steroid quantification, media samples were shipped to OpAns, LLC (Durham, NC) on dry ice, and samples were thawed to room temperature prior to liquid-liquid extraction. Steroid hormones were extracted from media samples using methyl tertbutyl ether (MTBE). An extra derivatization with dansyl chloride was included for estrogen (estrone and estradiol) detection only. Steroid hormones were separated by HPLC, eluted using a reverse phase C18 gradient with electrospray positive ionization, followed by quantification by tandem mass spectrometry (MS/MS). Data were acquired on a MassHunter Workstation Acquisition version B03.01 (Agilent Technologies, Inc.) and processed using MassHunter Quantitative Analysis for QQQ. Accuracy was determined for each hormone analyte from 3 standards to determine upper and lower limits of quantification (ULOQ and LLOQ, respectively) using a 7-point standard curve. Precision and accuracy of the extraction and quantification methods were calculated as the percent relative standard deviation (%RSD) of the spiked standards and percent spiked standard recovered, respectively. […] Test medium was removed following chemical exposure, and cell viability was evaluated in the same wells by MTT. MTT procedures were as follows: after removal of test medium, 500 uL of 0.5 mg/ml of 3-[4,5-dimethylthiazol-2-y]2,5-diphenyltetrazoliumbromide solution was added to the cells. Following a 4-hour incubation at 37 C and 5% CO2 to allow formazan-crystal formation, the MTT solution was removed and blue formazan salt crystals were solubilized using 500uL anhydrous isopropanol with shaking for 20 minutes. Absorbance was read at 570 and 650nm using a Packard Fusion microplate reader. Background correction of absorbance units was used to determine percent change relative to controls. […]
On to `Oc1ccc(Cl)cc1Cc1cc(Cl)ccc1O`, for which the molecule was classed as inactive.
The AC50 is the midpoint of the concentration-response curve, whichever way the signal moves. `O=C(C=Cc1ccccc1)OCc1ccccc1`: the half-maximal activity concentration (AC50) was 50 µM (active).
For the molecule `O=C(Nc1ccccc1SSc1ccccc1NC(=O)c1ccccc1)c1ccccc1`, the molecule was classed as inactive.
On the same count and under the same terms, in the case of `C=COCCCC` it was “inactive”.
Same read-out and setting: in the case of `CN(C)c1ccc(C(=N)c2ccc(N(C)C)cc2)cc1` it was “inactive”.
Take `COC(=O)c1c(C)cc(O)c(C)c1O`: the AC50 was 26.3 µM (active).
On to `CCCCC/C=C\CCC=O`, for which the molecule was classed as inactive.
On to `C#CC1(O)CC[C@H]2[C@@H]3CCC4=CCCC[C@@H]4[C@H]3CC[C@@]21C` (stereo partly specified), for which the concentration at half-maximal activity (AC50) was 7.02 µM (active).
The same measure, in the same setting: in the case of `CCOC(=O)Cc1cccc2ccccc12` it was 40.1 µM (active).
For `CO[Si](CCC1CCC2OC2C1)(OC)OC` (stereo unspecified), the molecule was classed as inactive.
For `COc1ccc2nc(N)sc2c1`, the AC50 is 7.33 µM (active).
In the case of `COCc1c(C(C)C)nc(C(C)C)c(/C=C/[C@@H](O)C[C@@H](O)CC(=O)O)c1-c1ccc(F)cc1`, the AC50 was 0.0173 µM (active).
`CCCCCCCCCCCCCOP(=O)(O)O`: the call was inactive.
For the molecule `CCCCNc1ccc(NCCCC)c2c1C(=O)c1ccccc1C2=O`, the concentration at half-maximal activity (AC50) is 0.164 µM (active).
As to `S=C(NC1CCCCC1)NC1CCCCC1`, the result was inactive.
Take `Cc1ccc(C(C)c2ccc(C)c(C)c2)cc1C`: the AC50 was 31.9 µM (active).
